High-throughput results deposited in PubChem by National Center for Advancing Translational Sciences (NCATS).
POLK inh – inhibitors of human DNA polymerase kappa | Q9UBT6 | purified Pol kappa, fluorescent DNA synthesis assay, 10 min | Potency, µM (doses to about 107 µM), inactives show at the top dose activity, negative = inhibition, most hits filed as inhibitors | hit rate 0.53% among 400,000 | AID 588579; further: on the % scale 0 is the no-effect control and ±100 the full control effect
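Inhibition of 10 nM Pol kappa is measured by a fluorescent read-out at 0 and 10 min following addition of 50 nM substrate (final), with a 15-min room-temperature compound preincubation.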
FEN1 inhibitor – human FEN1 inhibition; hit rate 0.35% among 390,000; P39748; Potency, µM (doses to about 114 µM), for the others: at the highest dose activity change, negative = inhibition, usual class: inhibitors; Recombinant FEN1 flap cleavage, fluorescence, 15 min; further: on the % scale 0 is the no-effect control and ±100 the full control effect; nearly all actives have a fitted effect of over 65% in size
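Quantitative HTS format: each compound was titrated, incubated with 10 nM nuclease for 15 min at room temperature, then challenged with flap substrate at 50 nM final. Signal change over 15 min gave concentration–effect curves.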
POLH inh – blocks human DNA polymerase eta activity; recombinant Pol eta, fluorescent DNA replication assay; Q9Y253; Potency, µM (top dose mostly 114 µM), inactives show top-dose activity change, negative = inhibition, usual class: inhibitors; hit rate 1.2% among 390,000; AID 588591; further: on the % scale 0 is the no-effect control and ±100 the full control effect
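Pol eta (10 nM) was preincubated with compounds for 15 min at room temperature, after which fluorescent replication substrate (50 nM final) was added to start the reaction. Fluorescence was read kinetically at 0 and 10 min.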
POLI inh – blocks human DNA polymerase iota activity. Q9UNA4. Pol iota fluorescent replication assay, 10 min. Potency, µM (series often up to 115 µM), inactives show top-dose activity, negative = inhibition, usual class: inhibitors. hit rate 1% among 390,000
Target sequence (Q9UNA4 whole entry, looked up): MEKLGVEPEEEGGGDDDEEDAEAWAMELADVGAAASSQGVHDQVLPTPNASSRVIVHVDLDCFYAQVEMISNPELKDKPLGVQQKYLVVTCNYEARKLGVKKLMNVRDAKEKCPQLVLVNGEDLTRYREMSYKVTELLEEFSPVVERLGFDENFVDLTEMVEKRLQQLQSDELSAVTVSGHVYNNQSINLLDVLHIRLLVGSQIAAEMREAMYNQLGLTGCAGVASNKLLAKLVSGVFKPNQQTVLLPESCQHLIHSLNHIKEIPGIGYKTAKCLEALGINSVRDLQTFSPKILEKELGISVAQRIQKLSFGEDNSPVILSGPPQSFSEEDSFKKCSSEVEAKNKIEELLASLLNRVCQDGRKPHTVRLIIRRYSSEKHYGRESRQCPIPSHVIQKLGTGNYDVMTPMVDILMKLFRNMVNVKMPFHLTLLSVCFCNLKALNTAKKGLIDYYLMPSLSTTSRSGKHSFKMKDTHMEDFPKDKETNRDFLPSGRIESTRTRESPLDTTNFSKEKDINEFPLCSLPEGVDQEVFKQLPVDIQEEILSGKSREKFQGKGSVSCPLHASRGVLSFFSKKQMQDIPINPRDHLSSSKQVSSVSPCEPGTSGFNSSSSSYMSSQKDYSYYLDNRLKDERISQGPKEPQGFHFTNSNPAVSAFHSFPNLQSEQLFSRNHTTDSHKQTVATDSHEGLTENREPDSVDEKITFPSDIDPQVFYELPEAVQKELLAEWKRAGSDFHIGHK
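Fluorescent replication assay read twice, at 0 min and 10 min after adding 50 nM (final) substrate. Enzyme (10 nM) and compounds were first incubated 15 min at room temperature; enzyme-free buffer wells were negative controls.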
Pol beta inh – inhibitors of human DNA polymerase beta; Pol beta primer extension/strand displacement, fluorescence kinetic; Potency, µM (top dose mostly 114 µM), for the others: at the highest dose activity change, negative = inhibition, usual class: inhibitors; hit rate 1.3% among 340,000; further: on the % scale 0 is the no-effect control and ±100 the full control effect
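Human Pol beta at 10 nM; strand-displacement substrate 50 nM final. Compound exposure 15 min at room temperature before start, reaction 10 min at room temperature.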
TDP1 inh – inhibitors of human tyrosyl-DNA phosphodiesterase TDP1. Q9NUW8. recombinant TDP1, AlphaScreen DNA substrate cleavage. Potency, µM (top dose mostly 130 µM), for the others: at the highest dose activity change, negative = inhibition, hits mostly inhibitors. hit rate 0.28% among 350,000; further: on the % scale 0 is the no-effect control and ±100 the full control effect; nearly all actives have a fitted effect of over 40% in size
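Steps: enzyme plus compound, 15 min RT; add biotin/phosphotyrosine-FITC oligonucleotide (15 nM final), react 5 min; add donor/acceptor beads (10 ug/ml final), 10 min; read AlphaScreen. Tdp1 at 1 nM final.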
* marks the source's active call; other numbers are inactive results; ? = inconclusive; . = not tested or not shown; [ ] = remark or other dose. The list is not random: actives were taken first. Their share in the collection is about 2.4%. The call rests on the fitted dose curve; in most records, active means well fitted curve in the direction sought with a large enough effect; inconclusive means small, poorly fitted or top-dose-only effect, or another doubt; inactive means no such curve, though single readings can be large; an effect the other way counts as inactive or inconclusive. Potency means the concentration at half of the fitted maximal effect.

SMILES	POLK inh	FEN1 inhibitor	POLH inh	POLI inh	Pol beta inh	TDP1 inh
O=C(N/N=C/c1cccs1)c1cc(-c2ccc(Cl)s2)[nH]n1	-25.6%	-3.0%	?	?	44.7µM*	?
CC(=O)Nc1ccc(Nc2nc(C)c([N+](=O)[O-])c(Nc3ccccc3)n2)cc1	-1.8%	-21.7%	-15.8%	7.2%	-26.5%	5.6%
O=C(NCc1nnc(-c2cc3ccccc3[nH]2)o1)c1ccccc1	.	.	.	.	.	-2.4%
O=C(Nc1cccc(N2C(=O)C3CCCCC3C2=O)c1)c1ccccc1 (configuration not stated)	5.8%	-10.2%	-9.6%	20.2%	10.6%	-0.2%
O=C(NC(=S)Nc1ccccc1Cl)c1ccco1	-24.3%	-4.0%	2.8%	20.0%	-2.6%	-1.0%
N#Cc1cccc(NC(=O)N2CCC3(CC2)CCN(C(=O)c2csnn2)CC3)c1	0.4%[60.1 µM]	.	.	.	.	.
OC1C(Br)=Cc2ccccc21 (configuration not stated)	-4.1%	0.5%	.	5.4%	.	.
COc1cccc(=O)c2c(C)n(CC(=O)c3ccccc3)c(C)c12	-26.6%	-13.9%	?	?	22.4µM*	6.0%
CC(=O)Nc1cccc(NC(=O)COC(=O)CO/N=C(\C)c2ccc3c(c2)OCO3)c1	-15.8%	7.0%	-16.1%	96.4%	-15.5%	2.5%
Cc1ccccc1NC(=O)COC(=O)c1ccc(S(C)(=O)=O)c([N+](=O)[O-])c1	-3.6%	-10.0%	89.1µM*	?	?	-0.2%
COc1ccccc1C(=O)NC1(C(F)(F)F)NC(=O)N(CCc2ccccc2)C1=O (configuration not stated)	-9.1%	-9.5%	-8.3%	79.4µM*	4.0%	5.3%
Cc1ccc(C2(O)C(=O)c3ccccc3C2=O)c(O)c1C	1.9%	0.6%	-8.9%	?	46.1%	50.1µM*
CN(C)c1ccc(C=c2c3ccccc3n3c2cc(-c2ccccc2)[n+]3C)cc1	-24.5%	8.91µM*	?	?	.	.
COc1ccc(C(=O)N(Cc2ccccc2)Cc2cccs2)c(O)c1	.	.	.	.	.	-5.8%
CCCCNC1=CC(=O)C(NCCCC)=CC1=O	-1.8%	9.4%	-25.6%	31.6µM*	.	.
O=C(O)c1cc(Cl)c2c(c1)OCO2	-39.4%	-15.7%	22.4µM*	?	?	.
NS(=O)(=O)c1ccc(Sc2nc3ccccc3s2)c([N+](=O)[O-])c1	-1.0%	-9.4%	-27.0%	13.6%	-6.5%	.
O=C(NCCCN1CCCC1=O)c1ccc2c(=O)n(Cc3ccco3)c(=S)[nH]c2c1	1.8%	-2.5%	-7.2%	?	31.6µM*	6.8%[56.1 µM]
O=C1CN(C(=O)c2ccc(S(=O)(=O)N3CCCCC3)cc2)C(c2ccc(F)cc2)c2cc(Cl)ccc2N1 (configuration not stated)	-5.8%	10.7%	-8.3%	2.8%	2.4%	5.9%
c1ccc(-c2cc3c(-n4cccc4)ncnc3o2)cc1	?	?	?	79.4µM*	-11.4%	2.0%
CCOc1ccc(C(=O)c2cn(CC(=O)Nc3ccc(C)c(Cl)c3)c3ccc(OCC)cc3c2=O)cc1	-2.9%	0.5%	-3.9%	20.7%	13.8%	1.3%
COC(=O)c1[nH]c2ccc(Cl)cc2c1NC(=O)c1ccccc1[N+](=O)[O-]	-29.4%	-7.3%	-11.2%	13.9%	10.9%[57.1 µM]	5.5%
COc1cc(N)c(Cl)cc1C(=O)OCCN1CCCCC1	2.7%[60.1 µM]	10.6µM*	0.5%[57.1 µM]	2.6%[58.9 µM]	2.3%[57.1 µM]	8.2%
Cn1ccnc1SCC(=O)Nc1sccc1C#N	?	-3.6%	?	?	31.6µM*	-1.1%
C=CCc1ccccc1OCCSc1nc(-c2cccs2)nc2cc(=O)[nH]n12	?	-23.6%	79.4µM*	?	25.1µM*	-5.3%
SMILES	POLK inh	FEN1 inhibitor	POLH inh	POLI inh	Pol beta inh	TDP1 inh
O=C(NCc1cccc2ccccc12)[C@H]1C[C@@H]1[C@H](NP(=O)(c1ccccc1)c1ccccc1)c1ccccc1	.	.	.	.	.	-1.5%
C[n+]1c(/C=C/c2ccc3c(c2)OCO3)ccc2ccccc21	-14.9%	0.5%	7.8%	22.8%	9.3%	3.7%
O=C(Nc1ccc(F)cc1)C(=O)C1C(=O)Nc2ccccc21 (configuration not stated)	7.3%	-20.4%	-19.2%	89.1µM*	56.4%	1.2%
O=C(OCc1cc(=O)n2nc(-c3cccs3)sc2n1)c1ccccc1Br	-25.4%	8.2%	79.4µM*	?	20µM*	1.9%
O=C(Nc1cccc(C2=NCCN2)c1)Nc1cccc(C2=NCCN2)c1	7.52µM*	-13.3%	22.4µM*	10.3%	.	4.3%
O=C(O)COc1cccc(NC(=O)c2ccccc2)c1	-3.4%	-0.5%	79.4µM*	?	2.3%	0.0%
CCNc1cccc(S(=O)(=O)N2CCCN(S(=O)(=O)c3ccc4c(c3)OCCO4)CC2)c1	.	.	.	.	.	0.9%
CS(=O)(=O)c1ccc(C(=O)OCC(=O)Nc2cccnc2Cl)cc1[N+](=O)[O-]	8.7%	3.3%	89.1µM*	?	.	0.1%
O=C(COC(=O)Cc1ccc(F)cc1)NCc1ccco1	?	-1.1%	?	?	22.4µM*	.
Nc1[nH]c(=O)nc2nnsc12	-5.1%	4.5%	.	0.4%	.	.
COC/C=C/C1=CC2=CC(=O)C(C)(OC(=O)c3cccs3)C(=O)C2=CO1 (configuration not stated)	.	.	.	.	.	5.0%
C=C1C=C(C(F)F)n2ncc(C(=O)NCc3ccccc3OC)c2N1	12.1%	5.9%	.	7.9%	.	.
CC(=O)C1=C(O)C(=O)N(Cc2ccco2)C1c1ccccc1 (configuration not stated)	-4.9%	?	-1.0%	-7.8%	9.1%	2.1%
Cc1ccc(-c2nn3c(C)nnc3s2)cc1NC(=O)c1ccc(-c2cccc(Cl)c2)o1	-24.5%	?	?	31.6µM*	7.08µM*	-1.2%
Cc1[nH][nH]c(=O)c1C(c1c(C)[nH][nH]c1=O)c1cn(C)c2ccccc12	-7.4%	?	-17.6%	2.51µM*	0.2%	2.6%
COc1ccc2cc(C(=O)Nc3ccccc3)sc(=O)c2c1OC	?	0.7%	?	18.1%	22.4µM*	15.8µM*
CCOC(=O)c1oc2c(c1C)-c1nn(Cc3ccc(Cl)cc3)cc1CC2	-12.0%	-4.0%	.	6.2%	5.7%	5.1%
